Source: PubChem BioAssay
Hits are enriched below; roughly 1.6% of the tested compounds scored in any of these assays.
KCNQ2 block: rat KCNQ2 potassium channel inhibitors, primary screen, cell-based, CHO-K1, FluxOR thallium flux, B-score; 20 min; stronger effect = lower value; hit rate 1.1% among 310,000; Potassium voltage-gated channel subfamily KQT member 2 (Rattus norvegicus), O88943; B-score at 10 µM; AID 2156, 2009;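 active means fluorescence ratio B-score at most minus 3 library SDs, with starting brightness B-score within 2 library SDs, cut at about -5.5 in these data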
KCNQ2 enhance: potentiators of rat KCNQ2 potassium channel; Potassium voltage-gated channel subfamily KQT member 2 (Rattus norvegicus), O88943; CHO-K1 KCNQ2, FluxOR thallium flux fluorescence; stronger effect = higher value; B-score at 10 µM; hit rate 0.54% among 310,000; AID 2239, 2010;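 active means fluorescence ratio B-score at least 3 SD of library B-scores, with initial fluorescence B-score within 3 of them, cut at about 5.3 in these data; same plate scores as AID 2156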;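 further: B-score of peak minus minimum over baseline fluorescence ratio after K+ and Tl+ stimulus; positive B-score means potentiation of KCNQ2 with more thallium influx and brighter signal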
KCNQ2 inh conf: rat KCNQ2 potassium channel inhibitors, confirmation, cell-based, thallium flux; shares compounds with KCNQ2 block; KCNQ2-expressing cells, inhibition; stronger effect = lower value; activity change, negative = inhibition, % at 10 µM; hit rate 57% among 1,000
KCNQ1 spec: human KCNQ1 channel inhibition, counter-screen for KCNQ2 inhibitor project, cell-based, FluxOR thallium flux; shares compounds with KCNQ2 block; KCNQ1-expressing cells, FluxOR thallium flux fluorescence; stronger effect = lower value; activity change, negative = inhibition, % at 10 µM; hit rate 15% among 1,000; AID 493026, 2011;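 active means activity change at least 3 SD of negative controls below their mean in both duplicate wells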;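 further: CHO cells stably transfected with KCNQ1 and depolarized by potassium stimulus; peak minus minimum fluorescence over baseline after thallium addition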
Target sequence (P51787 whole entry, looked up): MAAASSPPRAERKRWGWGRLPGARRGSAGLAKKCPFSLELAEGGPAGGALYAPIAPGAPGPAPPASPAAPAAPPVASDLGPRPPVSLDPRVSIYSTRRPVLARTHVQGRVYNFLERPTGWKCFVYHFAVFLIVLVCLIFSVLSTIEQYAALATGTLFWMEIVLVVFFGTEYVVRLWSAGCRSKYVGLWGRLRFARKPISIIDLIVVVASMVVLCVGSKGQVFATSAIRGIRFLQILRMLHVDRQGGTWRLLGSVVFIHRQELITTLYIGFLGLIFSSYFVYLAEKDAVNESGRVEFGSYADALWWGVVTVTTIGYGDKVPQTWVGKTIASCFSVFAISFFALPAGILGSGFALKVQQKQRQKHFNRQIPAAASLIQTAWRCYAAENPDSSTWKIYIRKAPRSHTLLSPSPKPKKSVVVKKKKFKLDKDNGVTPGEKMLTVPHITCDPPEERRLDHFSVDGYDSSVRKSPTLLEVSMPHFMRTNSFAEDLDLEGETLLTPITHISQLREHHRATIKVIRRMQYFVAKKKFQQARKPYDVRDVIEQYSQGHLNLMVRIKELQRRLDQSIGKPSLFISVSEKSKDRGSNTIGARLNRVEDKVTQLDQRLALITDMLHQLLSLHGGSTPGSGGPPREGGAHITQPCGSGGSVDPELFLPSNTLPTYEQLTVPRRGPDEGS
CHO parental ctr: thallium flux change in parental CHO cells, counter-screen for KCNQ2 inhibitor project. stronger effect = lower value. hit rate 14% among 1,000. shares compounds with KCNQ2 block. activity change, % at 10 µM
KCNQ2 patch conf: rat KCNQ2 channel inhibitors, confirmation, cell-based, automated patch clamp, single concentration; shares compounds with KCNQ2 block; KCNQ2-expressing cells, automated patch clamp current; calls only at 10 µM; hit rate 49% among 550
Large screens that a line does not name were inactive (follow-up assays come after a bar, where shown). Unless noted, how the calls were made is not given here.

CC1(C)C2CCC1(C)C(OC(=O)CNc1ccccc1)C2 (stereo not drawn)	none (no result: KCNQ2 enhance)
NC(=O)COC(=O)/C=C/c1cccc(Br)c1	none
Cc1ccccc1NC(=O)OCc1cccnc1Oc1ccc(Cl)cc1	none (no result: KCNQ2 enhance)
O=C(NCCN1CCOCC1)c1ccccc1N1C(=O)[C@@H]2Cc3c([nH]c4ccccc34)C(c3ccccc3)N2C1=O (stereo partly drawn)	none (no result: KCNQ2 enhance)
N#C/C(=C\c1ccccc1[N+](=O)[O-])C(=O)NC1CCCCC1	KCNQ2 block -6.9 | KCNQ2 inh conf -34% | KCNQ1 spec inactive | CHO parental ctr inactive | KCNQ2 patch conf active
COc1cccc(-n2c(SCC(=O)Nc3nc4ccccc4s3)nc3ccccc3c2=O)c1	KCNQ2 block -7 | KCNQ2 inh conf inactive | KCNQ1 spec inactive | CHO parental ctr inactive
CCN(c1ccccc1)c1nc(C#N)nc(N(CC)c2ccccc2)n1	KCNQ2 block -6.7 | KCNQ2 inh conf -30% | KCNQ1 spec inactive | CHO parental ctr inactive | KCNQ2 patch conf inactive
CC(=O)c1ccc(NC(=O)CSc2nc(C3CC3)nc3ccccc23)cc1	none
CCC(=O)Nc1nc2ccccc2n1CCN1CCOCC1	none (no result: KCNQ2 enhance)
CN1/C(=C\C(=O)Nc2cccc(Cl)c2)C(C)(C)c2ccccc21	KCNQ2 block -7.1 | KCNQ2 inh conf -20% | KCNQ1 spec inactive | CHO parental ctr inactive | KCNQ2 patch conf inactive
N=C1/C(=C\c2ccc(-c3cc(Cl)cc(Cl)c3)o2)C(=O)N=C2SC=C(c3ccccc3)N12	none
C=CCNC(=O)c1c2c(nc3ccccc13)-c1ccccc1CC2	KCNQ2 block -7.6 | KCNQ2 inh conf inactive | KCNQ1 spec inactive | CHO parental ctr inactive
Cc1cccc(C)c1OCc1cc(C(=O)N2CCC(c3ccccc3)CC2)no1	KCNQ2 block -9.2 | KCNQ2 inh conf -24% | KCNQ1 spec inactive | CHO parental ctr inactive | KCNQ2 patch conf active
CCOC(=O)CC1COc2ccccc2N1C(=O)c1cccc([N+](=O)[O-])c1 (stereo not drawn)	none (no result: KCNQ2 enhance)
CCC1=NN(C(=O)c2ccc(Cl)cc2)C(O)(c2ccc(C)cc2)C1 (stereo not drawn)	none
Cc1ccnc(NC(=S)NC(=O)/C=C/c2ccc(Cl)cc2)c1	none
O=C(NCC(=O)N1CCN(c2ccccn2)CC1)c1ccc(Br)o1	none
CC(OC(=O)/C=C/c1ccc2ccccc2n1)C(=O)Nc1ccc(S(N)(=O)=O)cc1 (stereo not drawn)	none
NC(=S)N/N=C/c1ncc(C(F)(F)F)cc1Cl	none (no result: KCNQ2 enhance)
COc1cccc(CN2CC(C(=O)N3CCN(c4ccc(Cl)cc4)CC3)CCC2=O)c1 (stereo not drawn)	none (no result: KCNQ2 enhance)
CCN(c1ccc(OC)cc1)S(=O)(=O)N1CCCC(C(=O)NCc2ccccc2Br)C1 (stereo not drawn)	KCNQ2 block -10 | KCNQ2 inh conf inactive | KCNQ1 spec inactive | CHO parental ctr inactive
COc1cccc(C(=O)N2c3cc(C)ccc3OCC2C(C)(C)C)c1 (stereo not drawn)	none (no result: KCNQ2 enhance)
Cc1ccc(SCC(=O)OCC(=O)N(C)CC(=O)Nc2ccccc2Cl)cc1C	none
CC(C)[C@H](NC(=O)N1CCn2c1nc1ccccc12)C(=O)NCc1ccc(F)cc1	none (no result: KCNQ2 enhance)
COc1cc(OC)cc(C(=O)N(Cc2nc(-c3cccc(C)c3)no2)C(C)C)c1	none (no result: KCNQ2 enhance)
COc1cc(NC(=O)c2cc(OC)c(OC)c(OC)c2)cc(-n2cnnn2)c1	none
Cc1ccc2c(c1)N(S(=O)(=O)c1ccc(CN3C(=O)c4cccnc4C3=O)s1)CCO2	none
Cn1c(SCc2ccccc2Cl)nc2ccccc21	none (no result: KCNQ2 enhance)
Cc1nn(C(=O)Cn2ccc([N+](=O)[O-])n2)c(C)c1Cl	none
COc1cc(-c2cc(C(=O)Nc3ccc(O)cc3)c3ccccc3n2)cc(OC)c1OC	KCNQ2 block -7.7 | KCNQ2 inh conf -30% | KCNQ1 spec inactive | CHO parental ctr inactive | KCNQ2 patch conf active
Clc1ccc(/C=N/NC(=Nc2ccccc2)c2ccccn2)c(Cl)c1	KCNQ2 block -8.2 | KCNQ2 inh conf -28% | KCNQ1 spec inactive | CHO parental ctr inactive | KCNQ2 patch conf active
Cc1occc1C(=O)NC(C)CCc1ccccc1 (stereo not drawn)	none
CCOC(=O)c1c(-c2cccs2)csc1NC(=O)CN(CC)CC	KCNQ2 block -9.9 | KCNQ2 inh conf inactive | KCNQ1 spec inactive | CHO parental ctr inactive
Cc1ccc(/C=N/NC(=O)c2ccccc2OCc2cccc(Br)c2)o1	none (no result: KCNQ2 enhance)
Cc1ccc2c(c1)c(-c1ccccc1)nc1nnnn12	none
CCC(CC)C(=O)N(CCc1ccc(OC)cc1)Cc1nc2ccccc2c(=O)[nH]1	KCNQ2 block -9.5 | KCNQ2 inh conf -30% | KCNQ1 spec inactive | CHO parental ctr inactive | KCNQ2 patch conf active
CC1(C)CC(=O)C(C(c2ccncc2)C2C(=O)CC(C)(C)CC2=O)C(=O)C1	none (no result: KCNQ2 enhance)
Cc1ccc(C(=O)NCC(c2ccco2)N2CCc3ccccc3C2)cc1 (stereo not drawn)	KCNQ2 block -6.7 | KCNQ2 inh conf inactive | KCNQ1 spec inactive | CHO parental ctr inactive
COc1ccccc1/C=C/C(=O)OCC(=O)Nc1ccccc1Sc1ccccc1	KCNQ2 block -6.8 | KCNQ2 inh conf -30% | KCNQ1 spec inactive | CHO parental ctr inactive | KCNQ2 patch conf inactive
CC(C)CC(C(=O)NC1CCCCC1)N(Cc1cccs1)C(=O)c1snc(C(N)=O)c1N (stereo not drawn)	none (no result: KCNQ2 enhance)
COc1cc(CC(=O)NCC2CCCCC2)cc(OC)c1OC	none (no result: KCNQ2 enhance)
CC1=Nc2ccc(Br)cc2C(c2ccccc2)N1CC(=O)NN (stereo not drawn)	none
O=C(NCC(c1ccco1)N1CCc2ccccc2C1)c1cccc(Br)c1 (stereo not drawn)	KCNQ2 block -7.9 | KCNQ2 inh conf inactive | KCNQ1 spec inactive | CHO parental ctr inactive
O=C(O)c1cc(-c2c[nH]c3ccccc23)nc2cc3ccccc3cc12	none
CCc1ccccc1NC(=O)/C(=C/c1ccco1)c1ccccc1	KCNQ2 block -7.69 | KCNQ2 inh conf -29.0% | KCNQ1 spec inactive | CHO parental ctr inactive | KCNQ2 patch conf active
O=C(NCCCN1CCOCC1)c1ccc(Cl)cc1Cl	none
COc1cccc(-n2c(CN3CCN(c4ccc(C)cc4)C(C)C3)nc3ccc([N+](=O)[O-])cc3c2=O)c1 (stereo not drawn)	none (no result: KCNQ2 enhance)
COc1cc2cc(C(c3nnnn3C3CCCC3)N(C)C3CCCCC3)c(=O)[nH]c2cc1OC (stereo not drawn)	KCNQ2 block -8.99 | KCNQ2 inh conf -35.5% | KCNQ1 spec inactive | CHO parental ctr inactive | KCNQ2 patch conf active
C=CCOc1c(CNc2ccc(S(N)(=O)=O)cc2)cccc1OC	none
COc1ccc(C(=O)NCC(c2ccco2)N2CCc3ccccc32)c(OC)c1 (stereo not drawn)	KCNQ2 block -7.98 | KCNQ2 inh conf -31.0% | KCNQ1 spec inactive | CHO parental ctr inactive | KCNQ2 patch conf active
